We go through nine compounds from PubChem BioAssay (NCI).

Test [1] is described as follows: NCI Yeast Anticancer Drug Screen. Data for the rad50 strain (AID 155).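 Further: 0% = growth of vehicle-only cultures of the same strain.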 To be noted: S. cerevisiae rad50 strain growth inhibition, hits give high values. Put shortly: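 Compounds were tested on a yeast strain with an engineered DNA damage repair alteration; the reported value is growth inhibition normalised to vehicle treatment.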
Test [2] can be described thus: NCI Yeast Anticancer Drug Screen. Data for the mec2-1 strain (AID 157). As to conditions: S. cerevisiae mec2-1 strain, hits give high values. In short, it runs like this: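 Using mec2-1 yeast: add compound, measure growth, express inhibition versus vehicle-treated cultures.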
Test [3] can be described thus: NCI Yeast Anticancer Drug Screen. Data for the sgs1 mgt1 strain (AID 161).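 Further: 0% = growth of cultures given vehicle only.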 To be noted: S. cerevisiae sgs1 mgt1 strain, hits give high values. Put shortly: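 This yeast growth screen uses a strain with defined DNA-repair lesions; compound-treated growth is compared with vehicle-treated growth.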
Test [4] is described as follows: NCI Yeast Anticancer Drug Screen. Data for the cln2 rad14 strain (AID 165).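 Further: 0% = growth equal to vehicle treated cultures.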 To be noted: S. cerevisiae cln2 rad14 strain, hits give high values. In short, it runs like this: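 Yeast strain cln2 rad14, bearing defects in cell cycle control and DNA repair, serves as the test system; values reflect growth inhibition compared with vehicle.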
A short description of test [5]: NCI Yeast Anticancer Drug Screen. Data for the bub3 strain (AID 167). To be noted: S. cerevisiae bub3 mutant strain, hits give high values. In short, it runs like this:
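Growth of a checkpoint-deficient yeast mutant is measured after compound exposure. Values represent inhibition relative to vehicle.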

Test [6] is described as follows: NCI Yeast Anticancer Drug Screen. Data for the mlh1 rad18 strain (AID 175). As to conditions: S. cerevisiae mlh1 rad18 strain growth inhibition, hits give high values. Put shortly:
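Steps: expose repair-defective yeast to compound; measure growth; express inhibition against vehicle-treated controls.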

Where [7] appears, read: at 5.0 µM (retest, dose inferred, filed as 0.5).
Where [8] appears, read: at 50.0 µM (retest, dose inferred, filed as 5.0).

Compounds without any hit were thinned out: in the full panel of roughly 79,000, 15% have a hit. A number with no mark means an inactive call. The source made the active and inactive calls. No stated cut-off is given here; in the data, active means growth inhibition above about 70%; inactive means the rest.

Take `c1ccc(N/N=C(/CC/C(=N\Nc2ccccc2)c2ccccc2)c2ccccc2)cc1`: the growth inhibition in test [1] (setting [7]) is 6%; in test [1] (setting [8]) it was 77% (active); in test [1] (at 50.0 µM), 95.5% (active); in test [2] (setting [7]), 4%; in test [2] (setting [8]), 90% (active); in test [2] (at 50.0 µM), 97% (active). For the same compound, the growth inhibition was -13% in test [3] (setting [7]); 82% (active) in test [3] (setting [8]); 97.2% (active) in test [3] (at 50.0 µM); -13% in test [4] (setting [7]); 81% (active) in test [4] (setting [8]); 47.8% in test [4] (at 50.0 µM). The growth inhibition in test [5] (setting [7]) is -5%; in test [5] (setting [8]), 89% (active); in test [5] (at 50.0 µM), 95.9% (active); in test [6] (setting [7]), 18%; in test [6] (setting [8]), 92% (active); in test [6] (at 50.0 µM) it was 97.5% (active).

In the case of `CCCCC(CC(=O)O)c1ccc(Cl)cc1` (configuration not stated), the growth inhibition in test [1] (setting [7]) was -146%; in test [1] (setting [8]), -7%; in test [1] (at 50.0 µM), 57.5%; in test [2] (setting [7]), -43%; in test [2] (setting [8]), 17%; in test [2] (at 50.0 µM), 60.7%. Besides, the growth inhibition in test [3] (setting [7]) is -58%; in test [3] (setting [8]), 5%; in test [3] (at 50.0 µM) it was 40.6%; in test [4] (setting [7]), -63%; in test [4] (setting [8]) it was 37%; in test [4] (at 50.0 µM), 70% (active). Also, the growth inhibition in test [5] (setting [7]) is -61%; in test [5] (setting [8]) it was 28%; in test [5] (at 50.0 µM), 54.6%; in test [6] (setting [7]) it was -133%; in test [6] (setting [8]), 13%; in test [6] (at 50.0 µM) it was 66%.

As for `CC(=O)C(=Cc1ccc(C=C(C(C)=O)C(C)=O)cc1)C(C)=O`, the growth inhibition was -1% in test [1] (setting [7]); 30% in test [1] (setting [8]); 45% in test [1] (at 50.0 µM); 5% in test [2] (setting [7]); 40% in test [2] (setting [8]); 58.5% in test [2] (at 50.0 µM). Also, the growth inhibition in test [3] (setting [7]) is 11%; in test [3] (setting [8]), 61%; in test [3] (at 50.0 µM), 58.5%; in test [4] (setting [7]) it was 11%; in test [4] (setting [8]), 8%; in test [4] (at 50.0 µM) it was 46.4%. The growth inhibition in test [5] (setting [7]) was -5%; in test [5] (setting [8]) it was 30%; in test [5] (at 50.0 µM) it was 4.7%; in test [6] (setting [7]) it was 22%; in test [6] (setting [8]), 91% (active); in test [6] (at 50.0 µM), 94.7% (active).

Turning to `Cc1c2cc[n+](C)cc2c(C)c2c1sc1ccccc12`, the growth inhibition in test [1] (setting [7]) was 21%; in test [1] (setting [8]), 97% (active); in test [1] (at 50.0 µM), 39.4%; in test [2] (setting [7]), -2%; in test [2] (setting [8]) it was 98% (active); in test [2] (at 50.0 µM) it was 91.2% (active). The growth inhibition in test [3] (setting [7]) was 18%; in test [3] (setting [8]), 99% (active); in test [3] (at 50.0 µM) it was 90.8% (active); in test [4] (setting [7]), 4%; in test [4] (setting [8]), 97% (active); in test [4] (at 50.0 µM), 91.5% (active). The growth inhibition in test [5] (setting [7]) is 16%; in test [5] (setting [8]), 99% (active); in test [5] (at 50.0 µM), 92.7% (active); in test [6] (setting [7]), 8%; in test [6] (setting [8]), 97% (active); in test [6] (at 50.0 µM) it was 91.5% (active).

For the compound `CCN(CC)CCOc1ccc(/C=C/c2ccccc2)cc1`, the growth inhibition in test [1] (setting [7]) was 2%; in test [1] (setting [8]), 99% (active); in test [1] (at 50.0 µM) it was 73% (active); in test [2] (setting [7]), 0%; in test [2] (setting [8]), 99% (active); in test [2] (at 50.0 µM), 77.7% (active). Further, the growth inhibition in test [3] (setting [7]) is 5%; in test [3] (setting [8]), 98% (active); in test [3] (at 50.0 µM), 93.7% (active); in test [4] (setting [7]), -5%; in test [4] (setting [8]) it was 99% (active); in test [4] (at 50.0 µM) it was 56.7%. Moreover, the growth inhibition in test [5] (setting [7]) was 6%; in test [5] (setting [8]), 99% (active); in test [5] (at 50.0 µM), 93.4% (active); in test [6] (setting [7]), 3%; in test [6] (setting [8]) it was 99% (active); in test [6] (at 50.0 µM), 78% (active).

As for `C/C=C(/CN/C(=C\[N+](=O)[O-])c1ccccc1)c1ccccc1`, the growth inhibition is 0% in test [1] (setting [7]); 87% (active) in test [1] (setting [8]); 96.5% (active) in test [1] (at 50.0 µM); -4% in test [2] (setting [7]); 86% (active) in test [2] (setting [8]); 95% (active) in test [2] (at 50.0 µM). For the same compound, the growth inhibition was 0% in test [3] (setting [7]); 79% (active) in test [3] (setting [8]); 94.3% (active) in test [3] (at 50.0 µM); -1% in test [4] (setting [7]); 37% in test [4] (setting [8]); 75.2% (active) in test [4] (at 50.0 µM). Also, the growth inhibition is 8% in test [5] (setting [7]); 74% (active) in test [5] (setting [8]); 92.7% (active) in test [5] (at 50.0 µM); -8% in test [6] (setting [7]); 84% (active) in test [6] (setting [8]); 95.5% (active) in test [6] (at 50.0 µM).

For the compound `O=C1OC2(Cc3ccccc31)c1ccccc1-c1ccccc12`, the growth inhibition in test [1] (setting [7]) was -5%; in test [1] (setting [8]) it was -1%; in test [1] (at 50.0 µM), 20.8%; in test [2] (setting [7]), -4%; in test [2] (setting [8]), -11%; in test [2] (at 50.0 µM), 25.9%. For the same compound, the growth inhibition in test [3] (setting [7]) is -6%; in test [3] (setting [8]), 38%; in test [3] (at 50.0 µM), 41%; in test [4] (setting [7]), -5%; in test [4] (setting [8]) it was -15%; in test [4] (at 50.0 µM), 17.6%. Further, the growth inhibition is -10% in test [5] (setting [7]); -7% in test [5] (setting [8]); 9.45% in test [5] (at 50.0 µM); -19% in test [6] (setting [7]); -9% in test [6] (setting [8]); 27.8% in test [6] (at 50.0 µM).

Take `COc1ccc2nc3cc(Cl)ccc3c(Nc3ccc(O)c(CNCCO)c3)c2c1`: the growth inhibition in test [1] (setting [7]) is -27%; in test [1] (setting [8]) it was 63%; in test [1] (at 50.0 µM), 88.9% (active); in test [2] (setting [7]), -1%; in test [2] (setting [8]), -6%; in test [2] (at 50.0 µM), 31.9%. The growth inhibition is -5% in test [3] (setting [7]); 44% in test [3] (setting [8]); 81% (active) in test [3] (at 50.0 µM); -2% in test [4] (setting [7]); -11% in test [4] (setting [8]); 17.2% in test [4] (at 50.0 µM). The growth inhibition in test [5] (setting [7]) was 0%; in test [5] (setting [8]) it was -4%; in test [5] (at 50.0 µM), -7.15%; in test [6] (setting [7]), -9%; in test [6] (setting [8]) it was 12%; in test [6] (at 50.0 µM) it was 29.6%.

As for `Nc1c(F)cccc1F`, the growth inhibition in test [1] (setting [7]) was -2%; in test [1] (setting [8]), 8%; in test [1] (at 50.0 µM), -16.3%; in test [2] (setting [7]) it was 2%; in test [2] (setting [8]), 0%; in test [2] (at 50.0 µM), 11.6%. In addition, the growth inhibition in test [3] (setting [7]) was -3%; in test [3] (setting [8]), 1%; in test [3] (at 50.0 µM), -5.95%; in test [4] (setting [7]) it was 2%; in test [4] (setting [8]), -6%; in test [4] (at 50.0 µM), 20.4%. In addition, the growth inhibition in test [5] (setting [7]) was 2%; in test [5] (setting [8]), 7%; in test [5] (at 50.0 µM), -1.15%; in test [6] (setting [7]), 0%; in test [6] (setting [8]), 3%; in test [6] (at 50.0 µM), -8.3%.
